# Experimental data from ChEMBL document CHEMBL3433997, “St. Jude Leishmania screening dataset” (2016).
# Assays:
# Assay type in all cases: functional
# [1] = target: Solute carrier family 2, facilitated glucose transporter member 1 (Homo sapiens) (UniProt P11166); experiment: ST_JUDE_LEISH: Cytotoxicity at 2uM final concentration against transgenic Leishmania Mexicana promastigotes LmGLUT1 that are glucose transport deficient and complemented with the human glucose transporter GLUT1. Activity is measured by DNA content using SYBR green in vitro
# [2] = target: Hexose transporter 1 (Plasmodium falciparum) (UniProt O97467); experiment: ST_JUDE_LEISH: Cytotoxicity at 2uM final concentration against transgenic Leishmania Mexicana promastigotes LmPfHT that are glucose transport deficient and complemented with the Plasmodium falciparum hexose transporter. Activity is measured by DNA content using SYBR green in vitro
# [3] = target: Glucose transporter (Leishmania mexicana) (UniProt O61059); experiment: ST_JUDE_LEISH: Cytotoxicity at 2uM final concentration against transgenic Leishmania Mexicana promastigotes LmGT2 that are glucose transport deficient and complemented with the L. Mexicana glucose transporter 2. Activity is measured by DNA content using SYBR green in vitro
# Sequence of Solute carrier family 2, facilitated glucose transporter member 1 (Homo sapiens) (P11166 whole entry): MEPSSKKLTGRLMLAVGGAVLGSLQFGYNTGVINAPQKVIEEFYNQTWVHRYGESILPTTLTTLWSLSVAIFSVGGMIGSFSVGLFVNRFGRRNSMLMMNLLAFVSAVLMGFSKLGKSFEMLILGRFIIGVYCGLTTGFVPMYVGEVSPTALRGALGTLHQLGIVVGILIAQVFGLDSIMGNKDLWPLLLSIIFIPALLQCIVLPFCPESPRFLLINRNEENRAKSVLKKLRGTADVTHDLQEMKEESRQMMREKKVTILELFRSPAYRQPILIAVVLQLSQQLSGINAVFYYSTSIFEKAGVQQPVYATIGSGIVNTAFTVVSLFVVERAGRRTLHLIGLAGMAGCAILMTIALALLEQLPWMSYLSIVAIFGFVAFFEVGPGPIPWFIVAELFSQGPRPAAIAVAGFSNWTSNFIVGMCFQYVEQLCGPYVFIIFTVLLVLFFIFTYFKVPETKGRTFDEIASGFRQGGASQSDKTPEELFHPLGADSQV
SMILES,inhibition [1] [%],inhibition [2] [%],inhibition [3] [%]
CC(=O)N(C)C1CCN(Cc2cccc(-c3ccc(-c4nc5cc(F)ccc5[nH]4)cc3)c2)C1 (centres undefined),3.46,2.4,3.15
OC(CN1CCN(Cc2ccccc2)CC1)Cn1c(-c2ccccc2)c(-c2ccccc2)c2ccccc21 (centres undefined),2.91,3.3,2.72
COc1ccc(Nc2nccc(N3CCC(NC(=O)C(C)c4ccc(Cl)cc4)CC3)n2)cc1 (centres undefined),0.43,0.07,0.26
CCN(CC)c1ccc(C(=O)Cn2ccc(=N)cc2)cc1,1.35,-0.06,0.82
O=C(Nc1ccc(CN2CCCCC2)cc1)c1ccc(COc2ccc([N+](=O)[O-])cc2)o1,4.55,3.4,0.44
COCCN1CCC(C(=O)NCC(C)(C)c2nc(-c3ccc(Br)c(O)c3)c(-c3ccncc3)[nH]2)CC1,7.2,8.02,7.22
Cc1[nH]c(C)c(C(F)(F)F)c(=O)c1-c1ccc(Oc2ccc(OC(F)(F)F)cc2)cc1,2.24,2.31,0.52
CCCCN(C)CC#Cc1ccc(-c2ccc3[nH]c(C)c(Br)c(=O)c3c2)cn1,6.4,7.74,8.6
Cc1ccc(Nc2ccnc3cc(-c4nccs4)ccc23)cc1C(O)c1ccccc1 (centres undefined),3.59,2.96,3.72
COc1cc(OC)cc(C(=O)Nc2nc(-c3ccc(NC(=O)c4ccccc4)cc3)cs2)c1,16.3,9.26,5.46
O=C(CCNc1ccnc(NCCc2ccccc2)n1)Nc1ccccc1,-0.28,3.7,2.66
O=C(Nc1cccc(C(F)(F)F)c1)c1cccc(S(=O)(=O)NCC2CCCN(CC3CCCCC3)C2)c1 (centres undefined),-0.44,0.12,-2.09
CCN(CC)CCNc1c2ccc(Cl)cc2nc2ccc(OC)nc12,3.46,3.09,3.99
CCCCN(CCCC)CCOc1cc2c(cc1OC)CCN2C(=O)/C=C/c1ccccc1Cl,1.13,1.58,-0.32
CCN(CC)CCCC(C)Nc1c2ccc(Cl)cc2nc2ccc(OC)cc12 (centres undefined),5.81,1.67,3.71
O=C(NCC1CCN(Cc2cccc(C(F)(F)F)c2)C1)c1cc(-c2cccc(F)c2)cs1 (centres undefined),5.58,5.35,5.45
Cc1cc(N[C@@H](Cc2ccccc2)C(=O)Nc2ccccc2)nc(NCCc2ccccn2)n1,4.62,4.95,3.53

SMILES,inhibition [1] [%],inhibition [2] [%],inhibition [3] [%]
COc1cccc(OC)c1OCCCOc1c(C)nc(N)nc1N,0.61,1.79,0.4
CCOC(=O)c1ccc(N2CCN(c3cc(C)ccc3C)CC2)c(NC(=O)Nc2ccc(Cl)c(Cl)c2)c1,0.52,0.93,-0.25
Nn1c(=O)oc2ccc(Cl)cc2c1=O,4.15,10.4,10
OC(c1cccc(OCc2ccccc2)c1)C1CN(CCc2ccccc2)CCC1(O)c1ccccc1 (centres undefined),-1.45,-0.62,-0.2
CN1C(C)(C)CC(NC(=O)c2ccc(-c3nc4cc(Cl)ccc4[nH]3)cc2)CC1(C)C,1.69,2.24,2.7
COc1ccc(Oc2ccc(-c3c(C)[nH]c(C)c(Cl)c3=O)cc2)cc1,2.75,3.46,2.72
CN1CCN(c2ccnc3cc4c(cc23)N(C(=O)Nc2ccc(-c3ccncc3)c3ccccc23)CC4)CC1,3.02,2.26,3.35
CC(C)(C)C(=O)Nc1ccccc1Oc1ccc(Cl)cc1,5.77,4.21,5.27
O=C(NC1CCCCC1)N(CCCn1ccnc1)Cc1csc(-c2ccc(CNCc3ccccc3)cc2)n1,0.1,0.82,1.34
Cc1nc(-c2cccc3c(NC(=O)N4CCc5cc6nccc(N7CCN(C)CC7)c6cc54)cccc23)no1,1.15,-2.64,-0.68
Cc1cc(OCc2ccncc2)cc2c1C(=O)CC(C)(C)O2,-0.52,2.18,0.39
CCCCCCn1c(Sc2ccc(C#N)c([N+](=O)[O-])c2)nnc1-c1ccc(N(C)C)cc1,17.6,16.1,15.3
CC(C)c1ccc(OCC(O)CN(CCN2CCOCC2)C(=O)Nc2ccc(Br)cc2)cc1 (centres undefined),7.44,5.63,9.58
Cc1cc(-c2ccc3c(c2)CCN(CCC2CCC(NC(=O)/C=C/c4ccc(F)cc4)CC2)CC3)on1 (centres undefined),4.44,2.66,4.41
CC(=O)Nc1cccc(CNc2cc(C)nc(Nc3ccc(C)cc3)n2)c1,9.07,8.32,0.76
CCc1cn(CC(=O)N(CCOc2ccc(-c3ccc(C(F)(F)F)cc3)cc2)CCN(CC)CC)c(SCc2ccc(F)cc2)nc1=O,0.38,0.65,-0.06
